# Source: PubChem BioAssay
# Assay: probe aNOTCH2 binding on compound microarray – biochemical, small-molecule microarray, 635/667 nm fluorescence, primary screen (AID 1121);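 further: score merges feature fluorescence read at 667 nm with its signal to noise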
# Details: higher = more signal
row,SMILES,composite z-score
1,COC(=O)C[C@H]1O[C@@H](CCc2ccccc2)[C@@H](C)[C@@H]1[Si](C)(C)c1ccc(OC)cc1,-0.154
2,CC(=CC1CCCCC1)[C@@H](NC(=O)c1cccnc1)c1ccc(-c2ccccc2)cc1,-0.0665
3,[N-]=[N+]=Nc1ccccc1C[C@]1(C(=O)NCC(O)CO)N=C(c2ccc(OCCCO)cc2)O[C@H]1c1ccccc1 (stereo partly specified),-0.14
4,COCC(=C=CC[C@H](O)c1cccc(OCCO)c1)CCO,-0.166
5,COC(=O)[C@H](Cc1ccccc1)N[C@H](/C=C/C1CC1)[C@@H](O)Cc1ccccc1,-0.193
6,C=CCOC(=O)[C@H]1[C@@H]2C(=O)O[C@@H](c3ccccc3)[C@@H](c3ccccc3)N2[C@@H](c2ccc(OCCOC(=O)[C@@H]3C[C@@H]4C(=O)N5CCC[C@H]5C(=O)N4[C@@H]3c3cccc(OCCO)c3)cc2)[C@]12C(=O)Nc1ccc(I)cc12,0.117
7,COCC(=C=CC[C@@H](O)c1ccc(OCCO)cc1)C[C@@H](O)c1ccccn1,-0.157
8,COc1ccc([Si](C)(C)[C@@H]2[C@@H](CCO)O[C@]3(C(=O)N(Cc4cccc(N5CCOC5=O)c4)c4ccccc43)[C@H]2C)cc1,-0.0907
9,[N-]=[N+]=Nc1ccccc1[C@H]1OC(c2ccc(OCCCO)cc2)=N[C@@]1(Cc1ccccc1)C(=O)N1CCOCC1,0.132
10,CN1C(=O)C2C=CC(C(O)C=Cc3ccc([N+](=O)[O-])cc3)N(Nc3ccccc3)C2C1=O (stereo unspecified),-0.0894
11,C#CCOc1ccc(C[C@@H](C(=O)OC)N(CC#C)[C@@H](/C=C/C2CC2)[C@H](O)Cc2ccccc2)cc1,-0.208
